# Only some compounds are listed: those with a hit (about 3.1% of all), similar ones and a draw of the others.
# Peg3 prom inh = Peg3 promoter activity inhibition | AID 588405 | hit rate 1.7% among 360,000 | inhibition, % at 20 µM | HeLa PEG-Prom luciferase reporter, luminescence, overnight;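 active means inhibition of at least 50% at 20 µM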
# KKLEB tox = counter-screen for CF NF-kB inhibitors: cytotoxicity | AID 602141 | activity change (cytotoxicity), % at 5 µM | KKLEB CF airway cells viability, ATPlite luminescence, overnight; hits give low values; cells stimulated with P. aeruginosa culture filtrate | hit rate 0.36% among 360,000;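 active means corrected activity change at or below -50% at 5 µM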
# HIF-2a block = blocks HIF-2a reporter activity; inhibition, % at 18.8 µM; hit rate 0.72% among 360,000; 786-0 RCC cells HIF-2a reporter, luciferase luminescence, overnight;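 active means inhibition of the luminescence signal of 40% or more relative to plate controls, in a single-dose primary screen at 18.75 µM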
# PPC-1+TRAIL kill = PPC-1 cancer cell killing with TRAIL present; AID 1443; cell killing (% activity), % at 4 µM or 5 µM; hit rate 0.41% among 220,000; PPC-1 cells + TRAIL, ATPLite viability luminescence;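 active means cell killing above 50% in the first pass at 4 µM, then a duplicate retest at 5 µM averaging 50% or more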;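 further: plate controls were cells with TRAIL plus DMSO for no effect and medium-only wells lacking cells for full effect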
# TRAIL sens C8 = sensitizes caspase-8 expressing cells to TRAIL; hit rate 1% among 360,000; inhibition (viability loss, TRAIL sensitization), % at 10 µM; NB7+C8 cells + TRAIL, ATPlite viability luminescence; AID 624354;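 active means compounds causing at least 50% loss of cell viability in the single-dose screen, relative to plate controls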
# CF NFkB block = cystic fibrosis NF-kB activation inhibition. hit rate 0.86% among 360,000. AID 588850. KKLEB NF-kB-GFP reporter, PAF-induced, GFP fluorescence overnight. inhibition, % at 5 µM;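 active means at least 50% inhibition at 5 µM, scaled per plate between neutral and stimulator controls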;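 further: PAF is a Pseudomonas aeruginosa culture filtrate used as stimulus; plate controls were PAF-stimulated DMSO wells for no effect and unstimulated DMSO wells for full effect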
# Mdm2-MdmX confirm = Mdm2/MdmX (human) interaction inhibition, confirmed; shares compounds with HIF-2a block; SaOS-2 split-luciferase Mdm2/MdmX complementation, luminescence; inhibition, % at 8 µM; hit rate 99% among 740;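 active means mean inhibition of the luminescence signal across two replicates at or above 26 percent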
# HIF-2a inh conf = HIF-2a inhibition, single concentration confirmation; shares compounds with HIF-2a block; 786-0 RCC cells, HIF-2a luciferase reporter luminescence, overnight; inhibition, % at 18.8 µM; hit rate 56% among 1,800; AID 651580;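 active means mean inhibition across four replicates of at least 40 percent at the single tested concentration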
# HIF-1a counter = HIF-1a inhibition counter-screen for HIF-2a hits; shares compounds with HIF-2a block; inhibition, % at 18.8 µM; hit rate 72% among 1,800; MiaPaCa-2 HIF-1a luciferase reporter, desferoxamine, overnight;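 active means mean inhibition of the reporter signal across four replicates at the single tested dose of 50% or more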
# Numbers without * were called inactive; nt = no result shown.
SMILES,Peg3 prom inh,KKLEB tox,HIF-2a block,PPC-1+TRAIL kill,TRAIL sens C8,CF NFkB block,HIF-2a inh conf,HIF-1a counter,others
CN(C)CCNC(=O)c1cc2c(s1)-c1ccc(Cl)cc1SC2,110*,-45,-50,nt,97*,47,nt,nt,Mdm2-MdmX confirm=103*
CCOC(=O)c1nnc(-c2cccs2)nc1Oc1ccc(Cl)cc1,27,0,42*,19,12,-6,24,17,
CCOC(=O)COc1ccc(S(=O)(=O)NCCC2=CCCCC2)cc1,11,0,54*,-38,-28,10,7,-1,
COc1ccc2cc1Oc1ccc(cc1)C[C@H]1c3cc(c(OC)cc3CCN1C)Oc1c(OC)c(OC)cc3c1[C@@H](C2)N(C)CC3,52*,19,7,nt,-4,6,nt,nt,Mdm2-MdmX confirm=100*
COc1ccc(-n2nnnc2S(=O)(=O)CC(=O)N2CCCCC2)cc1,103*,-54*,90*,20,15,83*,18,-5,
Cc1cccc([C@@H]2[C@@H]3C(=O)N(Cc4ccccc4)C(=O)[C@@H]3[C@]3(Cc4ccc(Cl)cc4)C(=O)N(c4ccc(Br)cc4)C(=O)N23)c1,7,-12,6,nt,10,5,nt,nt,Mdm2-MdmX confirm=102*
Cc1nc2ccc(NC(=O)c3nn(CC(C)C)c(=O)c4ccccc34)cc2s1,-43,4,-47,7,-1,-13,nt,nt,Mdm2-MdmX confirm=93*
CCC1(c2ccc(F)cc2)NC(=O)N(CC(=O)N2c3ccccc3CC2C)C1=O (configuration not stated),9,-8,9,nt,-13,2,nt,nt,
Cc1ccc(-n2ncc(Br)c(Br)c2=O)cc1,102*,-36,92*,20,1,69*,99*,102*,
Cc1csc(NC(=O)CCc2c(C)nc3cc(-c4ccc(Cl)cc4)nn3c2C)n1,-4,-5,81*,21,13,1,92*,54*,
Oc1cccc(Nc2nc(N3CCOCC3)nc(N3CCOCC3)n2)c1,7,-27,49*,nt,1,38,24,76*,
O=C(O)COc1ccc(-c2nccc(-c3ccccn3)n2)cc1,-40,-2,87*,25,18,-3,90*,59*,
O=C(/C=C/[C@H]1O[C@@H](n2ccc(=O)[nH]c2=O)[C@H](O)[C@@H]1O)NCCCc1ccccc1,-1,19,11,nt,-10,8,nt,nt,
Cc1ccc(-n2ncc(C(=O)Nc3cc(Cl)ccc3Cl)c2C2CCNCC2)cc1,-10,-17,0,-7,5,40,nt,nt,
O=C(O)COc1ccc2oc3ccccc3c2c1,14,5,53*,0,-6,-3,68*,30,
Cc1cc(C)n(-c2nc(N(c3ccccc3)c3ccccc3)nc(-n3nc(C)cc3C)n2)n1,108*,-53*,-27,-2,76*,64*,nt,nt,Mdm2-MdmX confirm=103*
Nc1ncnc2c(C3OC(CO)C(O)C3O)c[nH]c12 (configuration not stated),96*,-53*,50*,nt,88*,83*,37,106*,
CC(C)c1ccc(/C=C/C2=NNC(=O)CC2)cc1,-243,-9,-166,-3,15,1,nt,nt,
CSCCC(c1nnnn1C1CCCCC1)N1CCN(C/C=C/c2ccccc2)CC1 (configuration not stated),4,4,-10,nt,-40,-2,nt,nt,
O=C(Oc1c(Cl)cc(Cl)c2cccnc12)c1cccs1,29,18,-6,24,29,1,nt,nt,
COC(=O)c1cc(=O)n(Cc2ccc3c(c2)OCO3)c(=Nc2ccc(F)c(Cl)c2)s1,57*,-15,53*,21,30,44,6,59*,
O=C(CN(C(=O)c1csnn1)c1ccccc1C(F)(F)F)NC1CCCCC1,-7,6,1,nt,4,-3,nt,nt,
CC(NC(=O)COC(=O)c1ccc(Br)o1)c1ccccc1 (configuration not stated),4,-4,0,nt,10,2,nt,nt,
COc1ccc(Br)cc1C(C[N+](=O)[O-])c1c(N)n(C)c(=O)n(C)c1=O (configuration not stated),68*,-8,58*,15,21,-8,21,86*,
O=C(O)CCC1(c2ccccc2)NC(=O)NC1=O (configuration not stated),3,-9,44*,-8,4,-2,4,-11,
SMILES,Peg3 prom inh,KKLEB tox,HIF-2a block,PPC-1+TRAIL kill,TRAIL sens C8,CF NFkB block,HIF-2a inh conf,HIF-1a counter,others
Cc1ccc(-c2cc(C(=O)N3CC(C)CC(C)C3)c3ccccc3n2)o1 (configuration not stated),-6,0,44*,nt,-22,4,-41,29,
O=C(O)c1ccc(N/N=C/c2cc(Br)cs2)cc1,1,6,23,nt,14,3,nt,nt,
O=C(/C(=C/c1ccc(Cl)cc1)c1nc2ccccc2[nH]1)c1ccccc1,108*,-82*,91*,24,78*,89*,43*,105*,Mdm2-MdmX confirm=103*
O=C(NC1CCN(Cc2ccccc2)CC1)c1ccc2c(c1)[nH]c(=O)n2Cc1ccc(F)cc1,18,-7,48*,nt,34,0,18,24,
CCc1ccc([C@@H]2C[C@H]3[C@@H](CN2S(=O)(=O)c2ccc(C)cc2)C(=O)C[C@@H](c2ccc(Cl)cc2)N3S(=O)(=O)c2ccccc2C)cc1,6,10,10,nt,2,-7,nt,nt,
Clc1ccc(-c2cccs2)nn1,-18,-9,1,-2,1,-17,nt,nt,
Cc1cc(C(=O)COC(=O)c2ccc(O)cc2)c(C)n1CC1CCCO1 (configuration not stated),-171,7,-164,22,28,-7,nt,nt,
Cc1cc(C)n(C(=O)/C(C#N)=N/Nc2cc(Cl)cc(Cl)c2)n1,34,-62*,5,7,39,57*,nt,nt,Mdm2-MdmX confirm=95*
COc1ccc(C)cc1Nc1n[n+](-c2ccccc2)c(-c2c(Cl)cccc2Cl)s1,nt,nt,nt,nt,nt,nt,nt,nt,Mdm2-MdmX confirm=98*
O=C(COC(=O)c1cc(Cl)nc(Cl)c1)NCc1ccc2c(c1)OCO2,-2,-2,8,nt,-1,19,nt,nt,
O=C1C=CC(O)(c2cc(=O)c3c(O)cc(O)cc3o2)C=C1,84*,-52*,94*,17,-1,75*,92*,103*,
Cc1ccc(S(=O)(=O)/C(=C/Cl)NC(=O)c2ccccc2)cc1,81*,-26,41*,13,9,49,8,68*,

# Bioassay records: PubChem, Sanford-Burnham Center for Chemical Genomics
